Inconclusive results are not listed. Active and inactive are the calls of the source. Calls follow the shape of the dose curve; as a rule, active = well fitted curve in the direction sought with a large enough effect in the repeat runs; inconclusive = weak or mixed curves; inactive = no such curve, though single readings can be large; an effect the other way counts as inactive or inconclusive.
Columns and labels:
[1] = qHTS RealTime-Glo MT Cell Viability Assay in HEK293 cells - 16 hour (AID 1224872); also: nearly all actives have a fitted effect of over 50% in size; also: potency is read from the fitted curve at half-maximal effect
Summary of the method: (§1)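 Luminescence generated by NanoLuc from substrate produced by living HEK293 cells served as the viability signal. Each value reflects the reading at its stated time point during continuous 40 h compound exposure at 37 C.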

[2] = qHTS RealTime-Glo MT Cell Viability Assay in HepG2 cells - 8 hour (AID 1224873); also: nearly all actives have a fitted effect of over 55% in size; also: potency is read from the fitted curve at half-maximal effect
Summary of the method: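 HepG2 cells (600/well) mixed with RealTime-Glo MT reagent, settled 5 h at 37 C/5% CO2 before compound addition. Nonlytic NanoLuc luminescence from viable-cell prosubstrate reduction read repeatedly during 40 h treatment at 37 C.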

[3] = qHTS RealTime-Glo MT Cell Viability Assay in HEK293 cells - 40 hour (AID 1224874); settings: RealTime-Glo luminescence; max response: active compounds read low; also: nearly all actives have a fitted effect of over 50% in size; also: potency is read from the fitted curve at half-maximal effect
Summary of the method: (§2)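 Viable HEK293 cells reduce a cell-permeant prosubstrate; the product diffuses out and is consumed by NanoLuc in the medium to give light. Compounds went in after a 5 h incubation and plates were read over the treatment course.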

[4] = A CellTox Green Cytotoxicity Assay to monitor cytotoxicity in HEK293 cells - 24 hour (AID 1224875); also: nearly all actives have a fitted effect of over 45% in size; also: potency is read from the fitted curve at half-maximal effect
Summary of the method: (§3)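 Fluorescence intensity, read at 0, 8, 16, 24, 32 and 40 h of compound treatment, reflected dye binding to DNA of dead HEK293 cells; compounds (23 nL, DMSO) were added 5 h after plating cells with reagent.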

[5] = A CellTox Green Cytotoxicity Assay to monitor cytotoxicity in HepG2 cells - 16 hour (AID 1224876); also: nearly all actives have a fitted effect of over 45% in size; also: potency is read from the fitted curve at half-maximal effect
Summary of the method: (§4)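 Using 1536-well format, dye-containing HepG2 suspension was seeded, allowed 5 h at 37 C/5% CO2, dosed by pintool with compounds, positive and negative controls, and imaged for fluorescence across 40 h.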

[6] = qHTS RealTime-Glo MT Cell Viability Assay in HepG2 cells - 32 hour (AID 1224877); also: nearly all actives have a fitted effect of over 55% in size; also: potency is read from the fitted curve at half-maximal effect
Summary of the method: (§5)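 Tox21 10K library screened in qHTS format on HepG2 cells carrying RealTime-Glo reagents. Compounds were added after a 5 h preincubation, and the luminescent signal from continuous culture was measured repeatedly during 40 h treatment.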

[7] = A CellTox Green Cytotoxicity Assay to monitor cytotoxicity in HepG2 cells - 40 hour (AID 1224879); also: nearly all actives have a fitted effect of over 40% in size; also: potency is read from the fitted curve at half-maximal effect
Summary of the method: as §4

[8] = A CellTox Green Cytotoxicity Assay to monitor cytotoxicity in HEK293 cells - 32 hour (AID 1224881); also: nearly all actives have a fitted effect of over 40% in size; also: potency is read from the fitted curve at half-maximal effect
Summary of the method: as §3

[9] = A CellTox Green Cytotoxicity Assay to monitor cytotoxicity in HepG2 cells - 0 hour (AID 1224882); also: nearly all actives have a fitted effect of over 35% in size
Summary of the method: as §4

[10] = A CellTox Green Cytotoxicity Assay to monitor cytotoxicity in HepG2 cells - 32 hour (AID 1224883); also: nearly all actives have a fitted effect of over 50% in size; also: potency is read from the fitted curve at half-maximal effect
Summary of the method: as §4

[11] = A CellTox Green Cytotoxicity Assay to monitor cytotoxicity in HEK293 cells - 8 hour (AID 1224884); also: nearly all actives have a fitted effect of over 35% in size; also: potency is read from the fitted curve at half-maximal effect
Summary of the method: as §3

[12] = qHTS RealTime-Glo MT Cell Viability Assay in HepG2 cells - 16 hour (AID 1224885); also: nearly all actives have a fitted effect of over 50% in size; also: potency is read from the fitted curve at half-maximal effect
Summary of the method: as §5

[13] = qHTS RealTime-Glo MT Cell Viability Assay in HEK293 cells - 24 hour (AID 1224886); also: nearly all actives have a fitted effect of over 50% in size; also: potency is read from the fitted curve at half-maximal effect
Summary of the method: as §1

[14] = qHTS RealTime-Glo MT Cell Viability Assay in HEK293 cells - 8 hour (AID 1224887); also: nearly all actives have a fitted effect of over 50% in size; also: potency is read from the fitted curve at half-maximal effect
Summary of the method: as §2

[15] = A CellTox Green Cytotoxicity Assay to monitor cytotoxicity in HEK293 cells - 16 hour (AID 1224888); also: nearly all actives have a fitted effect of over 35% in size; also: potency is read from the fitted curve at half-maximal effect
Summary of the method: as §3

[16] = qHTS RealTime-Glo MT Cell Viability Assay in HepG2 cells - 0 hour (AID 1224889); also: nearly all actives have a fitted effect of over 50% in size
Summary of the method: as §5

[17] = A CellTox Green Cytotoxicity Assay to monitor cytotoxicity in HepG2 cells - 8 hour (AID 1224890); also: nearly all actives have a fitted effect of over 45% in size; also: potency is read from the fitted curve at half-maximal effect
Summary of the method: as §4

[18] = qHTS assay to identify small molecule antagonists of the estrogen receptor alpha (ER-alpha) signaling pathway using the BG1 cell line in the presence of 0.1 nM 17-beta-estradiol - cell viability counter screen (AID 1259241); also: nearly all actives have a fitted effect of over 40% in size; also: potency is read from the fitted curve at half-maximal effect
Summary of the method: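 The cell line endogenously expresses full-length ER-alpha and carries four EREs driving luciferase. Cells are cultured 5 days hormone-free, treated 22 hr with compounds and 0.1 nM estradiol, then viability is read by fluorescence.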

[19] = A CellTox Green Cytotoxicity Assay to monitor cytotoxicity in HepG2 cells - 24 hour (AID 1224878); also: nearly all actives have a fitted effect of over 45% in size
Summary of the method: as §4

[20] = qHTS RealTime-Glo MT Cell Viability Assay in HEK293 cells - 0 hour (AID 1224880)
Summary of the method: as §2
% is scaled to controls: 0 for no effect and ±100 for the full control effect.

Cn1[nH]nnc1=S
inactive: Potency [1] | Potency [2] | max response [3] 4.93% | Potency [4] | Potency [5] | Potency [6] | Potency [7] | Potency [8] | Potency [9] | Potency [10] | Potency [11] | Potency [12] | Potency [13] | Potency [14] | Potency [15] | Potency [16] | Potency [17] | Potency [18]

CCC(C)(C)C(=O)OC1=C(c2ccc(Cl)cc2Cl)C(=O)OC12CCCCC2
inactive: Potency [1] | Potency [2] | max response [3] -14% | Potency [4] | Potency [5] | Potency [6] | Potency [7] | Potency [8] | Potency [9] | Potency [10] | Potency [11] | Potency [12] | Potency [13] | Potency [14] | Potency [15] | Potency [17] | Potency [18]

CCCCCCCCCC[N+](C)(C)CCCCCCCCCC
inactive: Potency [9]
active: Potency [1] 4.36 µM | Potency [2] 19.5 µM | Potency [3] 0.977 µM | Potency [4] 15.5 µM | Potency [5] 12.3 µM | Potency [6] 7.76 µM | Potency [8] 17.4 µM | Potency [10] 9.77 µM | Potency [11] 17.4 µM | Potency [12] 11 µM | Potency [13] 1.74 µM | Potency [14] 21.9 µM | Potency [15] 17.4 µM | Potency [17] 19.5 µM

CC(C)C(=O)Cl
inactive: Potency [1] | Potency [2] | max response [3] 0.629% | Potency [4] | Potency [5] | Potency [6] | Potency [19] | Potency [20] | Potency [8] | Potency [9] | Potency [10] | Potency [12] | Potency [13] | Potency [14] | Potency [15] | Potency [16] | Potency [17] | Potency [18]

CCCN(CCC)CCc1c[nH]c2ccccc12
inactive: Potency [1] | Potency [2] | max response [3] -15.2% | Potency [4] | Potency [5] | Potency [6] | Potency [19] | Potency [8] | Potency [9] | Potency [11] | Potency [12] | Potency [13] | Potency [14] | Potency [15] | Potency [17]

N#Cc1ccccc1Cl
inactive: Potency [1] | Potency [2] | max response [3] -1.15% | Potency [4] | Potency [5] | Potency [6] | Potency [19] | Potency [8] | Potency [9] | Potency [10] | Potency [12] | Potency [13] | Potency [14] | Potency [15] | Potency [16] | Potency [17] | Potency [18]

S=C=Nc1cccc2ccccc12
inactive: Potency [1] | Potency [2] | max response [3] 2.28% | Potency [4] | Potency [5] | Potency [6] | Potency [7] | Potency [20] | Potency [8] | Potency [9] | Potency [10] | Potency [11] | Potency [12] | Potency [13] | Potency [15] | Potency [16] | Potency [17]
active: Potency [14] 21.7 µM | Potency [18] 30.3 µM

CC(C)(C)C(O)C(Oc1ccc(-c2ccccc2)cc1)n1cncn1 (stereo not given)
inactive: Potency [2] | Potency [4] | Potency [5] | Potency [6] | Potency [20] | Potency [8] | Potency [11] | Potency [12] | Potency [15] | Potency [16] | Potency [17] | Potency [18]
active: Potency [1] 49 µM | Potency [3] 21.9 µM | Potency [13] 43.6 µM

[CH3][Hg][Cl]
inactive: Potency [20] | Potency [9] | Potency [11] | Potency [18]
active: Potency [1] 4.89 µM | Potency [2] 15.5 µM | Potency [3] 3.88 µM | Potency [4] 7.74 µM | Potency [5] 12.3 µM | Potency [6] 10.9 µM | Potency [7] 12.3 µM | Potency [8] 7.74 µM | Potency [10] 12.3 µM | Potency [12] 10.9 µM | Potency [13] 4.89 µM | Potency [14] 6.9 µM | Potency [17] 15.5 µM

Fc1ccc(Oc2ccnc3cc(Cl)cc(Cl)c23)cc1
inactive: Potency [2] | Potency [4] | Potency [5] | Potency [6] | Potency [20] | Potency [8] | Potency [9] | Potency [10] | Potency [12] | Potency [15] | Potency [17] | Potency [18]
active: Potency [1] 7.76 µM | Potency [3] 9.77 µM | Potency [13] 11 µM | Potency [14] 7.76 µM

Nc1ccc([N+](=O)[O-])cc1Cl
inactive: Potency [1] | Potency [2] | max response [3] -7.63% | Potency [4] | Potency [5] | Potency [19] | Potency [7] | Potency [20] | Potency [8] | Potency [9] | Potency [10] | Potency [11] | Potency [12] | Potency [13] | Potency [14] | Potency [16] | Potency [17]

CCSC(C)CC1CC(=O)C(/C(CC)=N/OC/C=C/Cl)=C(O)C1 (stereo not given)
inactive: Potency [1] | Potency [2] | max response [3] 0.0447% | Potency [4] | Potency [5] | Potency [19] | Potency [7] | Potency [20] | Potency [8] | Potency [9] | Potency [10] | Potency [11] | Potency [12] | Potency [13] | Potency [14] | Potency [15] | Potency [16] | Potency [18]

NC(=O)CCl
inactive: Potency [1] | Potency [2] | max response [3] 11.6% | Potency [4] | Potency [5] | Potency [6] | Potency [19] | Potency [8] | Potency [9] | Potency [10] | Potency [11] | Potency [12] | Potency [13] | Potency [14] | Potency [15] | Potency [16] | Potency [17] | Potency [18]
